Inconclusive results are not listed. A number with no mark means an inactive call. The source made the active and inactive calls. Calls follow the shape of the full dose curve; tested in HEK293 reporter line.
Assay: qHTS for Inhibitors of the Functional Ribonucleoprotein Complex (vRNP) of Lassa (LASV) Arenavirus: LASV Primary Screen - GLuc reporter signal (AID 1347082); also: nearly all actives have a fitted effect of over 60% in size
Conditions: LASV minigenome vRNP, Gaussia luciferase reporter; series mostly up to 57.5 µM; activity change, negative = inhibition: at the top concentration
% is scaled to controls: 0 for no effect and ±100 for the full control effect.

Point of comparison: Cc1ccc2nc(N)[nH]c(=O)c2c1Sc1ccncc1, “activity change, negative = inhibition” value -27.7%. Against it:
- CC[C@]1(O)CC[C@H]2[C@@H]3CCC4=CCCC[C@@H]4[C@H]3CC[C@@]21C — higher, -21.8%
- CC[C@]12CCCN3CCc4c(n(c5ccccc45)C(=O)C1)[C@@H]32 — lower, -33.4%
- c1ccc2c(c1)Sc1ccccc1N2CC1CN2CCC1CC2 (stereo unspecified) — higher, -16.1%
- CN1CCCC(n2nc(Cc3ccc(Cl)cc3)c3ccccc3c2=O)CC1 (stereo unspecified) — higher, 0.642%
- CCO[C@H]1O[C@@H]2OC3(C)CC[C@H]4[C@H](C)CC[C@@H]([C@H]1C)[C@@]24OO3 — lower, -33%
- COc1ccc(-c2nc3ccc(C4=NNC(=O)CC4C)cc3[nH]2)cc1 (stereo unspecified) — lower, -30.1%
- C[C@H](N)[C@H](O)c1ccc(O)c(O)c1 — higher, -11.4%

Point of comparison: CCC(OC(C)=O)C(CC(C)NC)(c1ccccc1)c1ccccc1 (stereo unspecified), “activity change, negative = inhibition” value -18.1% [at 115 µM]. Against it:
- COc1cc(CC(C)N)c(OC)cc1Br (stereo unspecified) — higher, -8.49% [at 115 µM]

For COC(=O)Nc1nc2ccc(S(=O)c3ccccc3)cc2[nH]1 (stereo unspecified), the Potency was “inactive”.

Reference: PubChem BioAssay (NCATS)
